Results published in PubChem BioAssay AID1159580 (chemical genetic matrix, 2015).
The whole screen tested about 5,500 compounds, of which about 2,000 (36%) were called active. Not shown: some 18% with an inconclusive outcome. Rule as the data show it: active = normalized growth mostly below about 0.91 (no sharp cut-off); inconclusive = no clear call, values can overlap the other calls; inactive = mostly above about 0.92. Some of the results follow.

Test: chemical genetic growth profiling, strain panel (AID 1159580);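 also: tested at 20 µM; growth read once vehicle control cultures reached saturation at 30 °C; 1 = growth at the plate median or of vehicle wells; lower values mean less growth of the strain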
Conditions: growth OD

Measured: normalized growth

CC(=O)Oc1cccc2c1C(=O)c1c(OC(C)=O)cc(C(=O)O)cc1C2=O
inactive: S. cerevisiae deletion strains, locus YJR075W, strain HOC1, active compounds read low 0.994 | S. cerevisiae deletion strains, locus YKL009W, strain mrt4, active compounds read low 0.986 | S. cerevisiae deletion strains, locus YKL068W, active compounds read low 0.993 | S. cerevisiae deletion strains, locus YKL085W, strain MDH1 (second series), active compounds read low 1 | S. cerevisiae deletion strains, locus YKL085W, strain MDH1, active compounds read low 1 | S. cerevisiae deletion strains, locus YKL190W, strain CNB1, active compounds read low 0.986 | S. cerevisiae deletion strains, locus YKR091W, strain srl3, active compounds read low 0.944 | S. cerevisiae deletion strains, locus YLL041C, strain sdh2, active compounds read low 0.954 | S. cerevisiae deletion strains, locus YLR039C, strain RIC1, active compounds read low 1.02 | S. cerevisiae deletion strains, locus YLR058C, strain SHM2, active compounds read low 1 | S. cerevisiae deletion strains, locus YLR113W, strain HOG1, active compounds read low 1 | S. cerevisiae deletion strains, locus YLR262C, strain YPT6 (second series), active compounds read low 0.891 | S. cerevisiae deletion strains, locus YLR262C, strain YPT6, active compounds read low 1.05 | S. cerevisiae deletion strains, locus YLR320W, strain mms22, active compounds read low 0.908 | S. cerevisiae deletion strains, locus YLR330W, strain CHS5, active compounds read low 1.01 | S. cerevisiae deletion strains, locus YLR342W, strain FKS1 (second series), active compounds read low 1.05 | S. cerevisiae deletion strains, locus YLR357W, strain rsc2, active compounds read low 0.859 | S. cerevisiae deletion strains, locus YLR370C, strain arc18, active compounds read low 0.917 | S. cerevisiae deletion strains, locus YLR384C, strain iki3, active compounds read low 0.954 | S. cerevisiae deletion strains, locus YML016C, strain PPZ1, active compounds read low 1.01 | S. cerevisiae deletion strains, locus YML120C, strain ndi1, active compounds read low 0.943 | S. cerevisiae deletion strains, locus YMR125W, strain sto1, active compounds read low 0.94 | S. cerevisiae deletion strains, locus YMR129W, active compounds read low 0.947 | S. cerevisiae deletion strains, locus YMR205C, strain PFK2, active compounds read low 0.948 | S. cerevisiae deletion strains, locus YMR231W, strain pep5, active compounds read low 0.942 | S. cerevisiae deletion strains, locus YMR263W, strain SAP30, active compounds read low 1 | S. cerevisiae deletion strains, locus YMR307W, strain GAS1, active compounds read low 1.18 | S. cerevisiae deletion strains, locus YNL067W, strain RPL9B, active compounds read low 1.01 | S. cerevisiae deletion strains, locus YNL128W, strain TEP1, active compounds read low 0.993 | S. cerevisiae deletion strains, locus YNL153C, strain GIM3, active compounds read low 1.01 | S. cerevisiae deletion strains, locus YNL183C, strain NPR1, active compounds read low 0.896 | S. cerevisiae deletion strains, locus YNL209W, strain ssb2, active compounds read low 0.93 | S. cerevisiae deletion strains, locus YNL233W, strain BNI4, active compounds read low 1.02 | S. cerevisiae deletion strains, locus YNL248C, strain rpa49, active compounds read low 0.948 | S. cerevisiae deletion strains, locus YNL250W, strain rad50, active compounds read low 0.992 | S. cerevisiae deletion strains, locus YNL271C, strain bni1, active compounds read low 0.997 | S. cerevisiae deletion strains, locus YNL298W, strain CLA4, active compounds read low 0.995 | S. cerevisiae deletion strains, locus YNL322C, strain KRE1, active compounds read low 1 | S. cerevisiae deletion strains, locus YNR049C, strain mso1, active compounds read low 0.956 | S. cerevisiae deletion strains, locus YOL006C, strain TOP1, active compounds read low 1.02 | S. cerevisiae deletion strains, locus YOR001W, strain rrp6, active compounds read low 0.952 | S. cerevisiae deletion strains, locus YOR061W, strain CKA2, active compounds read low 0.996 | S. cerevisiae deletion strains, locus YOR069W, strain VPS5, active compounds read low 1 | S. cerevisiae deletion strains, locus YOR070C, strain gyp1, active compounds read low 0.932 | S. cerevisiae deletion strains, locus YOR080W, strain dia2, active compounds read low 0.938 | S. cerevisiae deletion strains, locus YOR083W, strain WHI5, active compounds read low 0.918 | S. cerevisiae deletion strains, locus YOR106W, strain vam3, active compounds read low 0.905 | S. cerevisiae deletion strains, locus YOR184W, strain ser1, active compounds read low 1.02 | S. cerevisiae deletion strains, locus YOR231W, strain MKK1, active compounds read low 0.95 | S. cerevisiae deletion strains, locus YOR270C, strain vph1, active compounds read low 0.925 | S. cerevisiae deletion strains, locus YOR290C, strain snf2, active compounds read low 0.927 | S. cerevisiae deletion strains, locus YPL055C, strain LGE1, active compounds read low 1.01 | S. cerevisiae deletion strains, locus YPL078C, strain atp4, active compounds read low 0.899 | S. cerevisiae deletion strains, locus YPL106C, strain sse1, active compounds read low 0.989 | S. cerevisiae deletion strains, locus YPL241C, strain CIN2, active compounds read low 1.05 | S. cerevisiae deletion strains, locus YPL256C, strain CLN2, active compounds read low 0.955 | S. cerevisiae deletion strains, locus YPR141C, strain kar3, active compounds read low 0.997 | S. cerevisiae strains, strain wild type, active compounds read low 0.998
active: S. cerevisiae deletion strains, locus YKL160W, strain elf1, active compounds read low 0.901 | S. cerevisiae deletion strains, locus YKR001C, strain vps1, active compounds read low 0.174 | S. cerevisiae deletion strains, locus YKR026C, strain gcn3, active compounds read low 0.908 | S. cerevisiae deletion strains, locus YLL001W, strain dnm1, active compounds read low 0.901 | S. cerevisiae deletion strains, locus YLL026W, active compounds read low 0.917 | S. cerevisiae deletion strains, locus YLR027C, strain aat2, active compounds read low 0.92 | S. cerevisiae deletion strains, locus YLR102C, strain apc9, active compounds read low 0.589 | S. cerevisiae deletion strains, locus YLR221C, strain rsa3, active compounds read low 0.898 | S. cerevisiae deletion strains, locus YLR258W, strain gsy2, active compounds read low 0.909 | S. cerevisiae deletion strains, locus YLR268W, strain sec22, active compounds read low 0.39 | S. cerevisiae deletion strains, locus YLR342W, strain FKS1, active compounds read low 0.891 | S. cerevisiae deletion strains, locus YLR371W, strain rom2, active compounds read low 0.433 | S. cerevisiae deletion strains, locus YLR418C, strain cdc73, active compounds read low 0.28 | S. cerevisiae deletion strains, locus YML032C, strain rad52, active compounds read low 0.392 | S. cerevisiae deletion strains, locus YML124C, strain tub3, active compounds read low 0.537 | S. cerevisiae deletion strains, locus YMR058W, strain fet3, active compounds read low 0.806 | S. cerevisiae deletion strains, locus YMR078C, strain ctf18, active compounds read low 0.826 | S. cerevisiae deletion strains, locus YMR223W, strain ubp8, active compounds read low 0.301 | S. cerevisiae deletion strains, locus YNL071W, strain lat1, active compounds read low 0.901 | S. cerevisiae deletion strains, locus YNL307C, strain MCK1, active compounds read low 0.221 | S. cerevisiae deletion strains, locus YNL322C, strain KRE1 (second series), active compounds read low 0.887 | S. cerevisiae deletion strains, locus YNR052C, strain pop2, active compounds read low 0.135 | S. cerevisiae deletion strains, locus YOL012C, strain htz1 2.42 [resistant] | S. cerevisiae deletion strains, locus YOL147C, strain pex11, active compounds read low 0.433 | S. cerevisiae deletion strains, locus YOR136W, strain idh2, active compounds read low 0.498 | S. cerevisiae deletion strains, locus YOR144C, strain elg1, active compounds read low 0.609 | S. cerevisiae deletion strains, locus YOR265W, strain rbl2, active compounds read low 0.918 | S. cerevisiae deletion strains, locus YOR316C, strain cot1, active compounds read low 0.433 | S. cerevisiae deletion strains, locus YPL051W, strain arl3, active compounds read low 0.867 | S. cerevisiae deletion strains, locus YPL240C, strain hsp82, active compounds read low 0.909 | S. cerevisiae deletion strains, locus YPR119W, strain clb2, active compounds read low 0.63 | S. cerevisiae deletion strains, locus YPR163C, strain tif3, active compounds read low 0.359 | S. cerevisiae deletion strains, locus YPR167C, strain met16, active compounds read low 0.309 | S. cerevisiae deletion strains, strain wtn01, active compounds read low 0.22
